In PubChem BioAssay:

Assay: small-molecule microarray binders of probe aEGFR, primary screen, biochemical, biotinylated probe, 635/667 nm fluorescence (AID 1097);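 note: probe is a biotinylated anti-EGFR antibody binding compounds printed on slides; score combines fluorescence near 667 nm and signal to noise of each spot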
Settings: higher = more signal

Question: Which composite z-score does the source give for `CCOC(=O)NN=C1C[C@@H](O)[C@@H](O)[C@@H]2[C@@H]3C(=O)N([C@@H](C)c4ccccc4)C(=O)[C@@H]3CC[C@@H]12` here?
Answer: 0.143

Question: For `COC(=O)[C@@H]1CC[C@H](C)[C@@H](c2ccc(C)cc2)N1C(=O)c1ccc(C=NO[C@@H](C)c2cn([C@H](CO)Cc3ccccc3)nn2)cc1`, which composite z-score is on record?
Answer: 0.24

Question: With `O=C1CCCC=C1C(O)CCOC(c1ccccc1)(c1ccccc1)c1ccccc1` (configuration not stated) as the compound, how does the composite z-score read?
Answer: -0.198

Question: For `COC(=O)CC=C[C@@H](C)[C@@H]1C=C[C@H](O)[C@@H](CO)O1`, which composite z-score is on record?
Answer: -0.338

Question: For `C[C@@H](ON=C1[C@H]2CCn3c(=O)n(-c4ccccc4)c(=O)n3[C@H]2[C@H](O)[C@@H]2O[C@H]12)c1cn([C@@H]2COC[C@H]2O)nn1`, which composite z-score is on record?
Answer: -0.0788

Question: For `CO[C@@H]1COC(=O)[C@H](CCSC)NC(=O)CC=C[C@@H](C)COC(=O)CCC[C@H]1C`, which composite z-score is on record?
Answer: 0.232

Question: With `COc1cccc([C@@H]2Oc3ccc(OC)cc3C(=O)[C@H]2O)c1` as the compound, how does the composite z-score read?
Answer: -0.0697

Question: With `C=CC1=C[C@H](O)[C@@H]2O[C@@H]2C12OCCCO2` as the compound, how does the composite z-score read?
Answer: 0.009

Question: Which composite z-score does the source give for `CCOC(=O)NN=C1C[C@@H](O)[C@@H](O)[C@@H]2[C@@H]3C(=O)N(Cc4ccccc4)C(=O)[C@@H]3CC[C@H]12` here?
Answer: -0.0387

Question: For `COC(=O)[C@@H]1CC[C@H](C)[C@@H](c2ccc(C)cc2)N1C(=O)c1ccc(C=NO[C@H](C)c2cn([C@H](CO)Cc3ccccc3)nn2)cc1`, which composite z-score is on record?
Answer: 0.119

Question: Which composite z-score does the source give for `COc1cc(O)c(C(=O)C=Cc2ccc3c(c2)OCO3)c(OC)c1` here?
Answer: -0.113

Question: For `CCOC(=O)[C@H](CC(C)C)NC(=O)CCC1CC(OC(=O)NCc2cccc3ccccc23)CC2(CCCC(COC(=O)NCC3CCCCC3)O2)O1` (some centres not stated), which composite z-score is on record?
Answer: -0.0828
